Consider seven molecules from PubChem BioAssay (NCI).

Some test systems named below: HCT-15 colon; HT29 colon; SNB-75 CNS; SNB-19 CNS; U251 CNS; PC-3 prostate; SK-MEL-5 melanoma; UACC-62 melanoma; LOX IMVI melanoma; SK-MEL-28 melanoma; SK-MEL-2 melanoma; EKVX NSCLC; SN12C renal; UO-31 renal; TK-10 renal; ACHN renal; CAKI-1 renal; A498 renal; CCRF-CEM leukemia; MOLT-4 leukemia.
Assay in all cases: NCI-60 one-dose screen, 48 h (100 = growth as untreated, 0 = no growth, -100 = all killed)
What all share (conditions): 10 µM unless noted

Structures are written as SMILES. Where “and” joins values, the source holds several entries; their conditions need not be identical. Equal values may be shown once. The panel holds about 83,000 compounds, 20% with a hit somewhere; the sample as a whole holds those more often.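 Testing used 96-well plates and a 48-hour single-concentration exposure. Example: -40 means 40% of the starting cells died.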 Calls of active or inactive are those of the source. How the source made its calls: active means growth percent below 10; inactive means the rest.

On to `O=C1OCC2=C1C(c1cccc(C(F)(F)F)c1)c1cc3c(cc1N2CCO)OCCO3` (stereo not given), for which the growth was 14.1% (inactive) in the experiment with HCT-15 colon; 3.94% (active) with HT29 colon; 42.4% (inactive) with SNB-75 CNS; 23.4% (inactive) with SNB-19 CNS; 14.7% (inactive) with U251 CNS; 26.2% (inactive) with PC-3 prostate. For the same molecule, the growth in the experiment on SK-MEL-5 melanoma was 22.9% (inactive); with UACC-62 melanoma, 39.9% (inactive); in the experiment on LOX IMVI melanoma, 37.4% (inactive); with SK-MEL-28 melanoma, 50% (inactive); in the experiment on SK-MEL-2 melanoma it was 26.1% (inactive); in the experiment with EKVX NSCLC, 49.1% (inactive). The growth in the experiment on SN12C renal was 46% (inactive); in the experiment on UO-31 renal, 47.4% (inactive); in the experiment with TK-10 renal it was 54.4% (inactive); with ACHN renal, 33.7% (inactive); in the experiment on CAKI-1 renal, 30.5% (inactive); with A498 renal, 16% (inactive). Moreover, the growth in the experiment with CCRF-CEM leukemia was 9.36% (active); in the experiment on MOLT-4 leukemia, 16.8% (inactive).
For the molecule `Cc1ccc(S(=O)(=O)Nc2cc(Sc3ccccc3)c(O)c3ccccc23)cc1`, the growth with HCT-15 colon is 91.9% (inactive); with HT29 colon it was 120% (inactive); in the experiment with SNB-75 CNS it was 98.4% (inactive); in the experiment with SNB-19 CNS, 105% (inactive); in the experiment on U251 CNS, 16.1% (inactive); in the experiment on PC-3 prostate, 34.6% (inactive). Moreover, the growth in the experiment with SK-MEL-5 melanoma is 41.8% (inactive); with UACC-62 melanoma, 42.9% (inactive); with LOX IMVI melanoma, 2.72% (active); in the experiment with SK-MEL-28 melanoma, 84.8% (inactive); in the experiment on SK-MEL-2 melanoma, 81.8% (inactive); in the experiment on EKVX NSCLC, 116% (inactive). For the same molecule, the growth in the experiment on SN12C renal is 64.2% (inactive); with UO-31 renal, 64% (inactive); in the experiment with TK-10 renal, 111% (inactive); in the experiment on ACHN renal, 91.5% (inactive); with CAKI-1 renal, 73.1% (inactive); in the experiment with A498 renal, 70% (inactive). In addition, the growth in the experiment on CCRF-CEM leukemia was 12.7% (inactive); with MOLT-4 leukemia, -32.2% (active).
`Cc1c(C(=O)OCCCCOC(=O)c2c(C)n(C)c3scc[n+]23)[n+]2ccsc2n1C`: the growth was 106% (inactive) in the experiment on HCT-15 colon; 107% (inactive) in the experiment with HT29 colon; 80.5% (inactive) in the experiment on SNB-75 CNS; 101% (inactive) with SNB-19 CNS; 103% (inactive) with U251 CNS; 92.3% (inactive) with PC-3 prostate. The growth with SK-MEL-5 melanoma is 142% (inactive); with UACC-62 melanoma, 95.7% (inactive); with LOX IMVI melanoma it was 102% (inactive); in the experiment on SK-MEL-28 melanoma, 104% (inactive); in the experiment with SK-MEL-2 melanoma it was 106% (inactive); in the experiment on EKVX NSCLC, 95.6% (inactive). Also, the growth in the experiment with SN12C renal was 90.8% (inactive); in the experiment on UO-31 renal, 78.9% (inactive); with TK-10 renal, 114% (inactive); with ACHN renal, 97.2% (inactive); in the experiment with CAKI-1 renal, 101% (inactive); in the experiment with A498 renal, 156% (inactive). Moreover, the growth in the experiment on CCRF-CEM leukemia is 96.4% (inactive); with MOLT-4 leukemia it was 94.9% (inactive).
`CCCCCCCCCCCCCCCC[N+](C)(C)CCN(Cc1ccc(OC)cc1)c1ncccn1`: the growth was 74.4% (inactive) and 94.5% (inactive) in the experiment on HCT-15 colon; -100% (active) and 18.2% (inactive) in the experiment on HT29 colon; 51.9% (inactive) and 13% (inactive) in the experiment on SNB-75 CNS; -48.7% (active) and 41.9% (inactive) with SNB-19 CNS; -82.5% (active) and 29.2% (inactive) with U251 CNS; -78% (active) and 15.4% (inactive) in the experiment with PC-3 prostate. Besides, the growth in the experiment on SK-MEL-5 melanoma is 8.82% (active) and 39.8% (inactive); in the experiment with UACC-62 melanoma, -39.6% (active) and 19% (inactive); in the experiment on LOX IMVI melanoma, -76.8% (active) and 23.8% (inactive); with SK-MEL-28 melanoma, 33.3% (inactive) and 52.9% (inactive); with SK-MEL-2 melanoma, 59.8% (inactive); with EKVX NSCLC, -84.6% (active). In addition, the growth in the experiment with SN12C renal was -57.9% (active) and 34% (inactive); in the experiment with UO-31 renal it was 9.57% (active) and 80.3% (inactive); in the experiment with TK-10 renal, -90.3% (active) and 71.7% (inactive); in the experiment with ACHN renal it was 45.7% (inactive) and 67% (inactive); with CAKI-1 renal, 44.1% (inactive); in the experiment with A498 renal, -70.4% (active). The growth in the experiment on CCRF-CEM leukemia was -53.1% (active) and 23.7% (inactive); in the experiment with MOLT-4 leukemia, -52% (active) and 23.9% (inactive).
Consider `CCOC(=O)c1c(-c2ccc(C)cc2)c(C#N)c(=O)n(-c2cccc(C(F)(F)F)c2)c1N`, for which the growth was 101% (inactive) with HCT-15 colon; 111% (inactive) with HT29 colon; 76.3% (inactive) in the experiment on SNB-75 CNS; 88.8% (inactive) with SNB-19 CNS; 102% (inactive) in the experiment on U251 CNS; 110% (inactive) in the experiment on PC-3 prostate. The growth was 101% (inactive) in the experiment with SK-MEL-5 melanoma; 99% (inactive) with UACC-62 melanoma; 96.9% (inactive) with LOX IMVI melanoma; 102% (inactive) with SK-MEL-28 melanoma; 116% (inactive) with SK-MEL-2 melanoma; 98.8% (inactive) in the experiment with EKVX NSCLC. Besides, the growth in the experiment with SN12C renal was 95.1% (inactive); with UO-31 renal it was 81.6% (inactive); in the experiment with TK-10 renal, 112% (inactive); in the experiment on ACHN renal, 96.7% (inactive); with CAKI-1 renal it was 91.2% (inactive); with A498 renal, 106% (inactive). Moreover, the growth in the experiment with CCRF-CEM leukemia was 101% (inactive); with MOLT-4 leukemia, 104% (inactive).
Regarding `O=[N+]([O-])c1ccc(S(=O)Cc2ccccc2)c([N+](=O)[O-])c1` (stereo not given), the growth with HCT-15 colon is 6.6% (active) and -44.4% (active); in the experiment on HT29 colon it was -67.6% (active) and -20.6% (active); in the experiment on SNB-75 CNS it was 105% (inactive) and 50% (inactive); with SNB-19 CNS it was 92.8% (inactive) and 97.7% (inactive); in the experiment on U251 CNS it was 93.6% (inactive) and 91% (inactive); in the experiment on PC-3 prostate, 93.9% (inactive) and 82.8% (inactive). Further, the growth in the experiment on SK-MEL-5 melanoma was 88% (inactive) and 75.9% (inactive); with UACC-62 melanoma, 54.6% (inactive) and 82.2% (inactive); in the experiment with LOX IMVI melanoma it was -75.4% (active) and -31.4% (active); with SK-MEL-28 melanoma, 89.4% (inactive) and 23% (inactive); in the experiment with SK-MEL-2 melanoma it was 82.9% (inactive) and 87.7% (inactive); in the experiment on EKVX NSCLC, 90.4% (inactive). In addition, the growth was 62.5% (inactive) and 87.4% (inactive) in the experiment on SN12C renal; -24.9% (active) and -40.3% (active) in the experiment on UO-31 renal; 32.5% (inactive) and -27.2% (active) with TK-10 renal; -58.6% (active) and -91.6% (active) with ACHN renal; 35.8% (inactive) and -14.6% (active) in the experiment on CAKI-1 renal; 98% (inactive) and 85.1% (inactive) in the experiment with A498 renal. Also, the growth in the experiment with CCRF-CEM leukemia is -15% (active) and 0.711% (active); with MOLT-4 leukemia, 81.6% (inactive) and 1.31% (active).
Consider `ON=C1CCCCCCCC1`, for which the growth with HCT-15 colon was 105% (inactive); with HT29 colon it was 104% (inactive) and 110% (inactive); in the experiment on SNB-75 CNS, 101% (inactive) and 80.7% (inactive); with SNB-19 CNS it was 106% (inactive) and 104% (inactive); in the experiment on U251 CNS, 107% (inactive) and 110% (inactive); with PC-3 prostate it was 95.3% (inactive) and 104% (inactive). The growth was 106% (inactive) with SK-MEL-5 melanoma; 103% (inactive) and 110% (inactive) in the experiment on UACC-62 melanoma; 95.4% (inactive) and 102% (inactive) in the experiment with LOX IMVI melanoma; 105% (inactive) and 113% (inactive) with SK-MEL-28 melanoma; 94.9% (inactive) and 100% (inactive) in the experiment on SK-MEL-2 melanoma; 108% (inactive) in the experiment on EKVX NSCLC. Also, the growth in the experiment on SN12C renal is 97.2% (inactive) and 102% (inactive); in the experiment on UO-31 renal it was 79.9% (inactive) and 85.4% (inactive); with TK-10 renal, 100% (inactive); with ACHN renal, 98.6% (inactive) and 105% (inactive); in the experiment with CAKI-1 renal it was 105% (inactive) and 99.8% (inactive); in the experiment on A498 renal it was 102% (inactive) and 105% (inactive). Besides, the growth in the experiment on CCRF-CEM leukemia is 107% (inactive) and 101% (inactive); in the experiment on MOLT-4 leukemia it was 101% (inactive) and 96.2% (inactive).
